# Experimental data: PubChem BioAssay (NCI)
# About 83,000 compounds went through this panel and 20% of them were active in at least one assay; those are over-represented in the sample as a whole.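 How to read the values: 0–100, growth inhibition (40 = 60% inhibited); 0, no net growth; -100 to 0, cell death (-40 = 40% of starting cells died; -100 = all dead).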 Active and inactive are the calls of the source. How the source made its calls: active means growth percent below 10; inactive means the rest.
# Test system: HL-60(TB) leukemia
# Test: NCI-60 one-dose screen, 48 h (100 = growth as untreated, 0 = no growth, -100 = all killed)
# Settings: 10 µM unless noted
row,Structure (SMILES),growth
1,COC(=O)[C@]12CC[C@@H](C)[C@H](C)[C@@H]1C1=CC[C@@H]3[C@@]4(C)C(C=O)=C[C@@](C)(COS(C)(=O)=O)C4=CC[C@@]3(C)[C@]1(C)CC2,-34.8% (active)
2,O=Cc1c[nH]c2ccc(-c3csc4ccccc34)cc12,3.68% (active)
3,CC/C(Cc1ccccc1)=C(\c1ccc(OCCN2CCCC2)cc1)c1ccc(OC(C)=O)cc1,71.3% (inactive)
4,COc1cc2c(cc1-c1c(C)noc1C)ncc1nc(C3CCC(F)(F)CC3)n([C@@H](C)COC(F)F)c12,18% (inactive)
5,COc1cc(/C=C/c2cc(/C=C/c3ccc(O)c(OC)c3)n(C(=O)Nc3ccc(C)cc3C)n2)ccc1O,-30.4% (active)
6,CC(O)CN(CC(C)O)c1ccc2c(c1)Cc1cc([N+](=O)[O-])ccc1-2 (stereo not given),74.5% (inactive)
7,Cc1cnc(C(=O)Nc2nc3ccc(S(=O)(=O)Nc4ccc(C(C)(C)C)cc4)cc3[nH]2)cn1,-18.2% (active)
8,NC(=S)N/N=C(\c1ccc(Cl)cc1)C1CC1,75.7% (inactive)
9,COc1ccc(Cn2c(C(N)=O)cc3c2-c2nc(N)ncc2CCC3)cc1,121% (inactive)
10,CCC(c1cccc(Br)c1)C(C(=O)O)c1ccc(OC)cc1 (stereo not given),96.2% (inactive)
11,Cc1ccc(-c2noc(C)n2)cc1,100% (inactive)
12,Nc1ccc(Sc2ccc([N+](=O)[O-])c3nonc23)cc1,42.8% (inactive)
13,COc1ccc(OC)c([N+](=O)[O-])c1C=O,88.2% (inactive)
14,CC(C)(C)Nc1c(-c2c3ccccc3cc3ccccc23)nc2ccccn12,74.4% (inactive)
15,COc1cc2ncnc(Nc3ccc(S(=O)(=O)Nc4cc(C)on4)cc3)c2cc1OCCCN1CCOCC1,101% (inactive)
